# Laboratory results as given in PubChem BioAssay.
# Calls of active or inactive are those of the source.
# Legend:
# [1] = binders of probe aFSTL3 on microarray, primary screen, stem cell growth factor project, biochemical, small-molecule microarray, fluorescence 635/667 (AID 1064); settings: higher = more signal;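 note: measures binding of the biotinylated anti-FSTL3 antibody to printed compounds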
# [2] = binders from COS7 lysate, DM2A8 probe, primary screen, torsin A project, cell lysate, small-molecule microarray, fluorescence 635/667 (AID 1065); settings: higher = more signal, COS7 lysate expressing mutant human TOR1A
# [3] = binders of probe aFGF2 on microarray, primary screen, stem cell growth factor project, biochemical, small-molecule microarray, fluorescence 635/667 (AID 1067); settings: higher = more signal;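 note: measures binding of biotinylated aFGF2 protein to printed compounds on slides; z-score merges feature fluorescence and signal-to-noise across triplicate slides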
# [4] = binders of probe aFGF10 on microarray, primary screen, stem cell growth factor project, biochemical, small-molecule microarray, fluorescence 635/667 (AID 1071); settings: higher = more signal;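 note: score merges 667 nm spot intensity and signal to noise from triplicate slides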
# [5] = biological target: Neurogenic locus notch homolog protein 2 (Homo sapiens) (UniProt Q04721); test: Notch2 binders on small-molecule microarrays, primary screen, biochemical, small-molecule microarray, 635 nm fluorescence, stem cell growth factors (AID 1073); settings: Notch2 binding, higher = more signal
# [6] = biological target: Pro-neuregulin-1, membrane-bound isoform (Homo sapiens) (UniProt Q02297); test: NRG1 binders on small-molecule microarrays, primary screen, psychiatric disease protein project, biochemical, small-molecule microarray, fluorescence 635/667 (AID 1075); settings: NRG1 binding, 635 nm fluorescence, higher = more signal;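 note: score combines 667 nm spot fluorescence with signal to noise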
# [7] = test system: Neuregulin-1 EGF-like domain; test: binders of neuregulin-1 EGF-like domain, primary screen, biochemical, small-molecule microarray, 635 nm fluorescence (AID 1081); settings: small-molecule microarray binding, higher = more signal;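 note: binding of the protein to compounds printed on small-molecule microarray slides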
# [8] = FRG1 promoter luciferase signal modulators, primary screen, FRG1 inhibition for FSHD, cell-based, C2C12 myotubes, firefly/Renilla luciferase, luminescence (AID 1084); settings: higher = more signal, called active from +8 up or from −8 down
# [9] = binders of probe aFST on microarray, primary screen, stem cell growth factor project, biochemical, small-molecule microarray, fluorescence 635/667 (AID 1086); settings: higher = more signal;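 note: score merges 667 nm fluorescence with signal-to-noise of each printed compound spot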
# [10] = binders of probe aHhip on microarray, primary screen, stem cell growth factor project, biochemical, small-molecule microarray, fluorescence 635/667 (AID 1087); settings: higher = more signal;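 note: score merges spot fluorescence at 667nm with spot signal to noise ratio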
# Sequence of Neurogenic locus notch homolog protein 2 (Homo sapiens) (Q04721 whole entry, looked up, canonical isoform): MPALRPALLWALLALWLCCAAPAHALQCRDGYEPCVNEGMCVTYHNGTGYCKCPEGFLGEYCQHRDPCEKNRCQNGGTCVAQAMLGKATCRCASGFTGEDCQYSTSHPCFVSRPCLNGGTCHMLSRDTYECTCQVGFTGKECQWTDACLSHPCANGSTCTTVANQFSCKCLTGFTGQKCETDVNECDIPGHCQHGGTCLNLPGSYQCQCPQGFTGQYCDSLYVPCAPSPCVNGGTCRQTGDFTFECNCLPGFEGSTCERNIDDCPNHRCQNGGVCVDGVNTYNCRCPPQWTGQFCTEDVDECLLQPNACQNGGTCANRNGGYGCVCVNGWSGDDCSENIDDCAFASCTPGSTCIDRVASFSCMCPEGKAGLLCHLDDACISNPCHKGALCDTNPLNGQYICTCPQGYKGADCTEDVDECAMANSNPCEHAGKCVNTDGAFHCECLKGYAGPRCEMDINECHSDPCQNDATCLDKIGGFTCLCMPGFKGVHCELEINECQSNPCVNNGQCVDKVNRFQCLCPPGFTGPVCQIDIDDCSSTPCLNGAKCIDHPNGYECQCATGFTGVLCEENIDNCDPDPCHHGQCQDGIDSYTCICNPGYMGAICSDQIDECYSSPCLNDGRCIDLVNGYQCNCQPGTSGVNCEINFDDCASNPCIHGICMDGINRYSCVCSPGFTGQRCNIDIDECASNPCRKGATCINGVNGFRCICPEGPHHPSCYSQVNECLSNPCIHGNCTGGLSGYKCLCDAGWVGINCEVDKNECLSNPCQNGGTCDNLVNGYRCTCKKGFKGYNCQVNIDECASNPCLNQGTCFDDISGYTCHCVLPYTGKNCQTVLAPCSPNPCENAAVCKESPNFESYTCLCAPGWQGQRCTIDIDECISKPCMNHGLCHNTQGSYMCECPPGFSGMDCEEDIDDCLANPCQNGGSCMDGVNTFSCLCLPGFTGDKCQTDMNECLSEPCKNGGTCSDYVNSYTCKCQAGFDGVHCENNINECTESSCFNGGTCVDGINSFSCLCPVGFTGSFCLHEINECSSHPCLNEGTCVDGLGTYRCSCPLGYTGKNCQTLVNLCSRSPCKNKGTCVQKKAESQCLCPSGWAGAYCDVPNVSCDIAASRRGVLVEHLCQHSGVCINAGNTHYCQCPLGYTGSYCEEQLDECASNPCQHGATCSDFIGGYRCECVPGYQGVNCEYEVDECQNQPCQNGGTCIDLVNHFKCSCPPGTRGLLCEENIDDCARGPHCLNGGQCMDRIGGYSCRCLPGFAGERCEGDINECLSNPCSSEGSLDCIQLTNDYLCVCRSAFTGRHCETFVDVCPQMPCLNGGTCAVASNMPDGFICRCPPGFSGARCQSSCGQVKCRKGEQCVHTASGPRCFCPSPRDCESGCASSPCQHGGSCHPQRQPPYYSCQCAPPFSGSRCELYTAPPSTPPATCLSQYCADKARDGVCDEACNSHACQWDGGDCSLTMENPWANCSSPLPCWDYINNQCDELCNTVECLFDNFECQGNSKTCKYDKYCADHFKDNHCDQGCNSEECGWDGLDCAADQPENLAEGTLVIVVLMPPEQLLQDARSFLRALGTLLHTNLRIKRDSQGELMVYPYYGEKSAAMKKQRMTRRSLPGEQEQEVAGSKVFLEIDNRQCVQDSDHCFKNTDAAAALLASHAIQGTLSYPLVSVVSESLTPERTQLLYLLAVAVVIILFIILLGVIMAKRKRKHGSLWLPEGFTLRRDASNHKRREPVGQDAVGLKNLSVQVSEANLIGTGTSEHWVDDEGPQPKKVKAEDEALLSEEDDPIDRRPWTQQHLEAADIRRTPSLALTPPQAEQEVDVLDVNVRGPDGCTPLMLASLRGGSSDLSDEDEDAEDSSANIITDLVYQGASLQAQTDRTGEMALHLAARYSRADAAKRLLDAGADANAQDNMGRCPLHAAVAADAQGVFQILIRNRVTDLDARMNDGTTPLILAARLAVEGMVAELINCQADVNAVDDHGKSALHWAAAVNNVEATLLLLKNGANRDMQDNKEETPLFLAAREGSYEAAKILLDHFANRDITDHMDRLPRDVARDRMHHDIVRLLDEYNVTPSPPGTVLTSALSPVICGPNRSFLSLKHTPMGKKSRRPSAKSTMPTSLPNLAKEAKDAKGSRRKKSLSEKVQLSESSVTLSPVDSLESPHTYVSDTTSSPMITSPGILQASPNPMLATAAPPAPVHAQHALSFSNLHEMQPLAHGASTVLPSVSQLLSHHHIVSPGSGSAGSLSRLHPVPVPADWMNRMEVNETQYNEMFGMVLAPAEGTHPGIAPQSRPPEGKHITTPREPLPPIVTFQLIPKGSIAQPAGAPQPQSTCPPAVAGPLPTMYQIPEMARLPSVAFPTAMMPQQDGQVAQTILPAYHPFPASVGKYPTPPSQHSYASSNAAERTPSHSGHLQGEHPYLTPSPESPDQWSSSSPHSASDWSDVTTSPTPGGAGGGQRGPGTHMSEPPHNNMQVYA
# Sequence of Pro-neuregulin-1, membrane-bound isoform (Homo sapiens) (Q02297 whole entry, looked up, the tested form may be a part, canonical isoform): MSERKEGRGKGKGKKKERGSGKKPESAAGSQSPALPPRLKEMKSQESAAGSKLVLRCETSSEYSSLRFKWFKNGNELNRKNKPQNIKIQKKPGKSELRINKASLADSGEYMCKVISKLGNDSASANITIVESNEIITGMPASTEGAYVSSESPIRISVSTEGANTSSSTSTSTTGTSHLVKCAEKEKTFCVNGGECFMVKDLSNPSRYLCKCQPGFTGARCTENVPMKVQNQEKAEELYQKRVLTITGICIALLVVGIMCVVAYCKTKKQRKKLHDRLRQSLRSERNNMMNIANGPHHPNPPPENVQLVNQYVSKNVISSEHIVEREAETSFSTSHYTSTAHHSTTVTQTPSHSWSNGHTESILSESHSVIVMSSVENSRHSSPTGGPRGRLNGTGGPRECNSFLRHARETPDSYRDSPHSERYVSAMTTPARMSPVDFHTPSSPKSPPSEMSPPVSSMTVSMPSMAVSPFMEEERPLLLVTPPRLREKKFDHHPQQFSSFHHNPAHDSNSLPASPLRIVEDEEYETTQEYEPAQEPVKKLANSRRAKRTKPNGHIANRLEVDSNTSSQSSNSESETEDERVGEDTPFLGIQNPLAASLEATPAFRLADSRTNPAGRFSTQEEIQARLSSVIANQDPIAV
Compound,composite z-score [1],composite z-score [2],composite z-score [3],composite z-score [4],composite z-score [5],composite z-score [6],composite z-score [7],z-score [8],composite z-score [9],composite z-score [10]
O=C(CCN1CCOCC1)c1cccc(O)c1,-0.302,1.79,-0.0521,0.628,1.31,1.23,1.17,-1.28 (inactive),0.852,-0.0953
NCCCCCNC(=O)[C@H]1C[C@H]2C(=O)NCC(=O)N2[C@H]1c1cccc(OCCO)c1,0.257,0.759,-0.0337,-0.0838,0.709,1.17,1.43,1.11 (inactive),0.95,0.165
O=C1OCCC=C[C@H]2OC34C=CCN(c5ccc6ccccc6c5)C(=O)[C@H]3N(CCCCCO)C(=O)[C@@H]4C12 (stereo not given in full),1.05,2.06,-0.116,0.0074,-0.377,2.17,1.57,-0.517 (inactive),-0.188,0.0176
C=CC[C@@]1(C(=O)O)N=C(c2ccc(OCCCO)cc2)O[C@@H]1c1ccccc1N=[N+]=[N-],1.44,-0.0147,-0.0112,0.484,0.0707,0.915,1.07,4.25 (inactive),0.965,0.421
O=C(O)[C@@]1(Cc2ccccc2)N=C(c2ccc(OCCCO)cc2)O[C@H]1c1ccccc1,0.447,-0.647,-0.0819,0.0083,-0.738,1.91,0.923,-3.29 (inactive),0.88,-0.126
COC(=O)C(CC#Cc1ccc2c(c1)[C@]1(C(=O)N2)[C@H](c2ccc(OCCO)cc2)N2[C@H](c3ccccc3)[C@H](c3ccccc3)OC(=O)[C@H]2[C@@H]1C(=O)NC[C@H](O)c1ccccc1)C(=O)OC,0.194,0.855,-0.0011,1.12,0.694,1.29,1.26,1.03 (inactive),-0.0592,0.0274
COC(=O)c1c(CC[C@@H](CO)NC(=O)N[C@@H](Cc2ccccc2)Cn2cc(C3(O)CCCCC3)nn2)oc(C(C)=O)c1C(=O)OC,-0.352,1.02,-0.0478,0.337,0.617,0.824,0.862,1.14 (inactive),0.439,-0.0994
O=C1O[C@@H](c2ccccc2)[C@@H](c2ccccc2)N2[C@@H](c3ccc(OCCO)cc3)[C@]3(C(=O)Nc4ccc(C#CC5=CCCCC5)cc43)[C@@H](C(=O)O)[C@H]12,0.44,0.681,-0.0158,0.506,1.48,1.59,1.12,0.82 (inactive),0.492,0.0274
COC(=O)[C@@]1(Cc2ccccc2)N=C(c2ccc(OCCCO)cc2)O[C@H]1c1ccccc1N=[N+]=[N-],0.454,2.86,-0.0667,0.123,0.784,0.657,1.33,3.69 (inactive),0.0183,-0.201
[N-]=[N+]=NCc1ccccc1C[C@]1(C(=O)O)N=C(c2ccc(OCCCO)cc2)O[C@H]1c1ccccc1CN=[N+]=[N-],-0.0279,0.169,-0.0474,0.396,0.591,1.53,1.16,-1.66 (inactive),0.467,-0.239
C=C[C@H](COC(C)=O)N(Cc1ccc(OC(C)=O)c(OC)c1)S(=O)(=O)c1ccc(Br)cc1,-0.0411,1.46,0.125,0.311,0.86,0.785,1.14,-3.46 (inactive),0.413,-0.0024
CC(C)C[C@@H]1NC(=O)[C@@H]2C[C@H](C(=O)NCCCCCC[N+](C)(C)C)[C@H](c3ccc(O)cc3)N2C1=O,-0.0515,0.349,-0.112,0.154,-0.344,1.57,1.46,1.97 (inactive),0.0819,-0.271
CCOC(=O)[C@H]1C[C@H]2O[C@@]23C[C@H]1C(=O)N1CCCC1[C@@H]3O[Si](C)(C)C(C)(C)C (stereo not given in full),-0.328,-0.537,-0.104,-0.101,-0.547,-0.333,-0.76,-0.184 (inactive),0.0204,0.0274
O=C(CS)NCCCCCCNC(=O)[C@H]1C[C@H]2C(=O)N3CCC[C@H]3C(=O)N2[C@H]1c1cccc(OCCO)c1,0.255,0.7,-0.0802,0.635,0.698,1.23,1.4,0.865 (inactive),0.189,0.235
C=CCOC(=O)[C@@H]1[C@H]2C(=O)O[C@H](c3ccccc3)[C@H](c3ccccc3)N2[C@H](c2ccc(OCCOC(=O)[C@@H]3C[C@@H]4C(=O)NCC(=O)N4[C@@H]3c3cccc(OCCO)c3)cc2)[C@@]12C(=O)Nc1ccc(I)cc12,-0.112,0.948,-0.119,0.818,1.18,1.29,1.35,0.536 (inactive),0.272,-0.0391
CC1=C2[C@@H](CCc3ccccc3)OB(O)C[C@@H]2n2c(=O)n(-c3ccccc3)c(=O)n2C1,-0.388,-0.214,-0.132,0.203,0.889,0.537,1.04,-2.85 (inactive),0.156,-0.34
COC(=O)[C@@]1(Cc2ccc(OC)cc2)[C@H]2c3cc(C(=O)N4CCCC4)n(Cc4cc(F)cc5c4OCOC5)c3C[C@H]2CN1C(=O)c1ccccc1,0.152,-0.0429,0.275,0.535,1.74,2.29,1.28,1.61 (inactive),0.83,1.14
